Screening data as filed in PubChem.
Hits are enriched below; roughly 12% of the tested compounds scored in any of these assays.
SARS PLpro yeast = qHTS of Yeast-based Assay for SARS-CoV PLP; S. cerevisiae expressing SARS-CoV PLpro, growth rescue; Potency, µM (highest dose often 32.9 µM), inactives show at the highest dose activity, positive = growth rescue, hits mostly activators; hit rate 0.19% among 330,000; AID 485353, 2010; calls by dose curve; note: 0% is about no effect; nearly all actives have a fitted effect of over 55% in size
Pf growth 96h = Primary qHTS for delayed death inhibitors of the malarial parasite plastid, 96 hour incubation. Potency, µM (series often up to 28.7 µM), without a hit: at the top dose activity change, negative = inhibition, most hits filed as inhibitors. hit rate 6.9% among 320,000. P. falciparum luciferase reporter growth, 96 h; note: % is set by controls: 0 for no effect and ±100 for the full control effect
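Compounds incubated with erythrocytes infected by luciferase-expressing P. falciparum (2% hematocrit, 0.05% parasitemia final) for 96 hours, 37 C in 5% CO2. Growth inhibition scored as decreased luciferase luminescence.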
Pf growth 48h = Primary qHTS for delayed death inhibitors of the malarial parasite plastid, 48 hour incubation; P. falciparum luciferase growth in erythrocytes, 48 h; Potency, µM (titrated, usually from 28.7 µM), for inactives: top-dose activity change, negative = inhibition, usual class: inhibitors; hit rate 5.9% among 310,000; AID 504832, 2011; note: % is set by controls: 0 for no effect and ±100 for the full control effect
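Parasite viability was followed by luminescence of a genomically integrated firefly luciferase. Cultures held 0.1% parasitemia at 2% hematocrit (final), incubated under 5% CO2 at 37 C.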
Sm TGR inh = qHTS Assay for the Inhibitors of Schistosoma Mansoni Peroxiredoxins; Schistosoma mansoni thioredoxin glutathione reductase (TGR), Q962Y6; purified TGR, DTNB reduction, TNB absorbance 405 nm; Potency, µM (top dose mostly 114 µM), for the others: at the top dose activity change, negative = inhibition, actives largely listed as inhibitors; hit rate 3% among 360,000; AID 485364, 2010; note: % is set by controls: 0 for no effect and ±100 for the full control effect; nearly all actives have a fitted effect of over 60% in size
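Kinetic colorimetric format: TGR-catalysed, NADPH-driven DTNB reduction monitored via TNB absorbance. Enzyme dispensed at 20 nM; compound exposure 15 min at room temperature before reaction start.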
* hit, by the source's call; ? = inconclusive; / = not tested or not shown; [ ] = remark or other dose. Unless noted, calls come from the whole dose curve; as a rule, active = well fitted curve in the direction sought with a large enough effect; inconclusive = small, poorly fitted or top-dose-only effect, or another doubt; inactive = no such curve, though single readings can be large; an effect the other way counts as inactive or inconclusive. Potency is the fitted concentration of half-maximal effect.

SMILES	SARS PLpro yeast	Pf growth 96h	Pf growth 48h	Sm TGR inh
CCOc1ccc(N(C)S(=O)(=O)c2cc(-c3cc(C)no3)ccc2CC)cc1	-4.0%	-18.8%	11.7µM*	3.2%
CN(C)S(=O)(=O)c1cccc(NC(=S)N/N=C/c2ccco2)c1	0.2%	?	3.7µM*	39.8µM*
Cc1ccc(S(=O)(=O)c2nc(-c3ccco3)oc2SCC(C)C)cc1	/	/	/	-15.2%
COc1ccc(C2=NNC(c3cccs3)=Nc3ccc(OC)cc32)cc1	-31.5%	-17.2%	?	-2.4%
CCOc1ccc(NC(=O)N2CCC(n3nnc4ccccc43)CC2)cc1	-0.7%	6.3%	?	/
CCOC(=O)c1nnn(-c2nonc2N)c1CN1CCCC1	-3.9%	0.657µM*	-12.8%	1.7%
Brc1cccc(-c2nnc(CN3CCN(c4ccccn4)CC3)o2)c1	/	/	/	6.5%
O=Cc1ccc(O)cc1O	5.3%	?	-3.6%	-20.4%
CC1(C(=O)Nc2nnc(C(C)(C)C)s2)Cc2ccccc2C(=O)O1 (centres undefined)	5.8%	?	-10.2%	-9.1%
CCN(CC)C(=O)CSc1nnc(-c2c[nH]c3ccccc23)o1	0.1%	0.465µM*	?	3.2%
COc1cccc(CNS(=O)(=O)c2cnc(N)nc2)c1	/	/	/	8.0%
CNc1c(NS(=O)(=O)c2ccc(OC)c(Cl)c2)c(=O)oc2ccccc12	4.9%	60.2%	-7.6%	1.8%
C/C(CC(=O)Nc1ccc(N(C)C)cc1)=N\NC(=O)c1ccc(F)cc1	1.3%	18.7%	-10.8%	-32.2%
O=CN/C=C/c1cc(O)ccc1O	0.8%	-16.3%	-25.0%	6.31µM*
CCOc1ccc(CCNC(=O)c2cnc3sc(N4CCC(C)CC4)nn3c2=O)cc1	/	/	/	61.6%
O=C(NC[C@@H](O)CO)c1c(I)c(C(=O)NC[C@@H](O)CO)c(I)c(N(CCO)C(=O)CO)c1I	/	16.4%[12.8 µM]	4.2%[12.8 µM]	/
CC1(C)Cc2c(cnn2-c2cccc(F)c2)C(NC(=O)c2csnn2)C1 (centres undefined)	-0.8%	6.57µM*	38.7%	0.3%
CC(C(=O)OCC(=O)c1ccc([N+](=O)[O-])cc1)N1C(=O)C2C3C=CC(C3)C2C1=O (centres undefined)	-4.4%	2.3%	23.0%	-19.4%
COc1ccc(CNC(=O)c2c(C)oc3c2C(=O)c2ccccc2C3=O)cc1	-26.7%	3.29µM*	?	-8.2%
COc1cc2c3nnc(-c4ccc(F)cc4)c-3cn(Cc3ccc(C)cc3)c2cc1OC	-8.8%	0.37µM*	0.329µM*	-2.8%
O=C(c1cc2c(s1)CCCC2)N1CCN(S(=O)(=O)c2ccccc2C(F)(F)F)CC1	21.0%	11.7µM*	?	3.4%
Cc1ccccc1CCN(C(=O)c1csnn1)C(C(=O)NC1CCCC1)c1ccco1 (centres undefined)	-0.3%	2.7%	?	-2.1%
COc1ccc(C2(CCN)CC(C)N(C)CC2C)cc1 (centres undefined)	3.6%	1.65µM*	0.0%	-14.8%
COc1cc(OC)cc(C(=O)Nc2ccc3nc4n(c(=O)c3c2)CCCCC4)c1	-0.2%	13.1µM*	56.0%	9.8%
O=C1N=C(N2CCCC2)S/C1=C\c1ccccc1	-7.0%	?	14.7µM*	-9.9%
SMILES	SARS PLpro yeast	Pf growth 96h	Pf growth 48h	Sm TGR inh
COc1ccc(N(CC(=O)N2CCOCC2)S(C)(=O)=O)cc1Cl	-0.6%	11.7µM*	-14.0%	6.3%
Nc1ccc(-c2cc(N)n(-c3ccccc3)n2)cc1	-4.1%	/	6.57µM*	6.1%
COc1ccccc1N(C)S(=O)(=O)c1ccc(Cl)c(C(=O)NNC(=O)c2ccccc2O)c1	1.6%	4.9%	34.4%	?
O=C(c1ccc(CSc2nc3ccncc3n2Cc2cccc(F)c2)cc1)N1CCCCCC1	/	/	/	-7.1%
Cc1c(-c2ccc(Cl)cc2)c(=O)oc2c(CN3CCCC3)c(O)ccc12	/	/	/	1.4%
CCc1ccccc1N(CC(=O)N1CCCC1)S(C)(=O)=O	0.6%	10.4µM*	-1.9%	-3.0%
Cc1c(C(=O)Nc2ccccc2N2CCN(C)CC2)oc2ccc(F)cc12	-1.3%	?	?	4.5%
O=C(Nc1ccccc1)Nc1ccno1	0.6%	-4.0%	?	9.0%
